# Key:
# Assay in all cases: DAPPL (digital affinity profiling via proximity ligation, sequencing); 10 mM Tris-HCl pH 7.5, 50 mM NaCl, 1 mM DTT, 4% glycerol, room temperature, 30 min; GST-TFs on glutathione beads, 16-mer random dsDNA library, 0.1% formaldehyde crosslink after washing; high values mean tight binding
# FEV = target: T1, FEV (Homo sapiens, UniProt Q99581 1-238); details: protein: recombinant; tags: N-terminal GST; dsDNA, one strand shown
# T1 sequence: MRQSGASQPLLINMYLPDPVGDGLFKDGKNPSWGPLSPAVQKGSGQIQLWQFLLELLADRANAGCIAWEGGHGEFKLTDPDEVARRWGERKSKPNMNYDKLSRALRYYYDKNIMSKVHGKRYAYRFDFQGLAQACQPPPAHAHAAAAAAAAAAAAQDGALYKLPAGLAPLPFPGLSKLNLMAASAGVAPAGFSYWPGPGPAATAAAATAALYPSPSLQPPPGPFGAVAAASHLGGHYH
# Procedure, shortened: (§1)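 Beads coated with glutathione captured GST-fused human transcription factors that had been expressed in yeast, and the factors were then given DNA barcodes and pooled with a tag-only sample. The pools were incubated with 200 nmole of a random double-stranded 16-mer DNA library in Tris/NaCl/DTT/glycerol buffer for 30 min at room temperature, washed, crosslinked with 0.1% formaldehyde and proximity-ligated with BsaI/T4 ligase at 37 °C for 1 h. PCR amplification and Illumina NextSeq500 sequencing came last. Binding signal is each hexamer's read frequency for a factor divided by its frequency for the tag-only sample.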
# ETV5 = ETV5 (Homo sapiens, UniProt P41161 1-510); details: protein: recombinant; tags: N-terminal GST; dsDNA, one strand shown
# Procedure, shortened: as §1
# HSF1 = HSF1 (Homo sapiens, UniProt Q00613 1-529); details: protein: recombinant; tags: N-terminal GST; chain copies: 3; dsDNA, one strand shown
# Procedure, shortened: as §1
# SPIC = target: T2, SPIC (Homo sapiens, UniProt Q8N5J4 1-248); details: protein: recombinant; tags: N-terminal GST; dsDNA, one strand shown
# T2 sequence: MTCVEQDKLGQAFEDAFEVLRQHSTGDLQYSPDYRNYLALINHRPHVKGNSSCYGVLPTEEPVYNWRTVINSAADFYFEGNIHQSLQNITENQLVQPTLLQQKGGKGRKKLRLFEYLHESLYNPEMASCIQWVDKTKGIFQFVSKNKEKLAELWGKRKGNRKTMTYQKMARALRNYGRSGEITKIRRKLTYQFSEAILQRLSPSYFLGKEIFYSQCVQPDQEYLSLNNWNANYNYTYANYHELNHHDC
# Procedure, shortened: as §1
# ELF4 = ELF4 (Homo sapiens, UniProt Q99607 1-663); details: protein: recombinant; tags: N-terminal GST; dsDNA, one strand shown
# Procedure, shortened: as §1
# ELK4 = target: T3, ELK4 (Homo sapiens, UniProt P28324-2 1-405); details: protein: recombinant; tags: N-terminal GST; dsDNA, one strand shown
# T3 sequence: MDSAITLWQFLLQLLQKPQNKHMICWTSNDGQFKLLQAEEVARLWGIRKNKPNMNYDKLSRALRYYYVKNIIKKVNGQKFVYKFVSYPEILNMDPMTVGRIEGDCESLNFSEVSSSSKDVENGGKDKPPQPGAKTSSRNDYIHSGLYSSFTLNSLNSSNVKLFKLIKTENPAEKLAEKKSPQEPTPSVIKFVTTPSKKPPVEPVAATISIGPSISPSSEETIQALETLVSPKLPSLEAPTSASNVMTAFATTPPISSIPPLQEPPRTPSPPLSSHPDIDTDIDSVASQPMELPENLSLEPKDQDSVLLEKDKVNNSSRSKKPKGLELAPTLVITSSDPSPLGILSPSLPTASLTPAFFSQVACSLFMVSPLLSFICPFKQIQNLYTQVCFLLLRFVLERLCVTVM
# Procedure, shortened: as §1
# ETV2 = target: T4, ETV2 (Homo sapiens, UniProt O00321 1-342); details: protein: recombinant; tags: N-terminal GST; dsDNA, one strand shown
# T4 sequence: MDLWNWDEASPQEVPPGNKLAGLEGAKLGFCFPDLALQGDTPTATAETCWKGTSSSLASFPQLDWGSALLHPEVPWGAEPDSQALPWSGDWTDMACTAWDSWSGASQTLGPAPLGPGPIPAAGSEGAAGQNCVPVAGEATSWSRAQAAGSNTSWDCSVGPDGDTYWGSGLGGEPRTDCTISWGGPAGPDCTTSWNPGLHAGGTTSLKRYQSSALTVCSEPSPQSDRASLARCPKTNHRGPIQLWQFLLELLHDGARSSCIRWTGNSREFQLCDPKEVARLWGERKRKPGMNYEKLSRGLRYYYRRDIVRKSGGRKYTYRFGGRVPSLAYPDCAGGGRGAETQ
# Procedure, shortened: as §1
# ELF3 = target: T5, ELF3 (Homo sapiens, UniProt P78545 1-371); details: protein: recombinant; tags: N-terminal GST; dsDNA, one strand shown
# T5 sequence: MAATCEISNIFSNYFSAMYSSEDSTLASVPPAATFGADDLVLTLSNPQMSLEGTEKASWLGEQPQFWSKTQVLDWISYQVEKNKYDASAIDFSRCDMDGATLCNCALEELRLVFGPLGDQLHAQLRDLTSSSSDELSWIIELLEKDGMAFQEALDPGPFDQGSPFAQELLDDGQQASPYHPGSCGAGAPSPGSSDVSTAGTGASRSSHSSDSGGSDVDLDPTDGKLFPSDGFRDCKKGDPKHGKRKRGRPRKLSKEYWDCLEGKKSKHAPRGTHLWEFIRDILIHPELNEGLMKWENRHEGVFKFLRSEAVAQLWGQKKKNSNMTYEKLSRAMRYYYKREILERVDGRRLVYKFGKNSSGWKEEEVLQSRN
# Procedure, shortened: as §1
# CRX = CRX (Homo sapiens, UniProt O43186 1-299); details: protein: recombinant; tags: N-terminal GST; dsDNA, one strand shown
# Procedure, shortened: as §1
# ETV1 = ETV1 (Homo sapiens, UniProt P50549 1-477); details: protein: recombinant; tags: N-terminal GST; dsDNA, one strand shown
# Procedure, shortened: as §1
# ERF = target: T6, ERF (Homo sapiens, UniProt P50548 1-548); details: protein: recombinant; tags: N-terminal GST; dsDNA, one strand shown
# T6 sequence: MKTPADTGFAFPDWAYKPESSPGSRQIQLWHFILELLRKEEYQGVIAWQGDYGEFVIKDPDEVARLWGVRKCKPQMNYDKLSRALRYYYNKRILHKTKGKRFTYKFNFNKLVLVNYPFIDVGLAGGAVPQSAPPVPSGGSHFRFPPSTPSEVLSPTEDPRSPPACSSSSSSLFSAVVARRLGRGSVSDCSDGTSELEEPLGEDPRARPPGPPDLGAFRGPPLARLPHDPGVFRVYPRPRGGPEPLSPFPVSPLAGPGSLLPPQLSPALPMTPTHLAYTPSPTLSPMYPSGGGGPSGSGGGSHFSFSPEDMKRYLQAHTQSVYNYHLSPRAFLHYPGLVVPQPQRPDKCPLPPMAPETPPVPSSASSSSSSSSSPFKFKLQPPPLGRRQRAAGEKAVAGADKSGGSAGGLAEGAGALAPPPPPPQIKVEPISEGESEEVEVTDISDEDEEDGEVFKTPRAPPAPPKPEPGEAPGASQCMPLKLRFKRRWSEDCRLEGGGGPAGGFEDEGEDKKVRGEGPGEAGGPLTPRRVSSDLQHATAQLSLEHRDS
# Procedure, shortened: as §1
# ETV3L = target: T7, ETV3L (Homo sapiens, UniProt Q6ZN32 1-361); details: protein: recombinant; tags: N-terminal GST; dsDNA, one strand shown
# T7 sequence: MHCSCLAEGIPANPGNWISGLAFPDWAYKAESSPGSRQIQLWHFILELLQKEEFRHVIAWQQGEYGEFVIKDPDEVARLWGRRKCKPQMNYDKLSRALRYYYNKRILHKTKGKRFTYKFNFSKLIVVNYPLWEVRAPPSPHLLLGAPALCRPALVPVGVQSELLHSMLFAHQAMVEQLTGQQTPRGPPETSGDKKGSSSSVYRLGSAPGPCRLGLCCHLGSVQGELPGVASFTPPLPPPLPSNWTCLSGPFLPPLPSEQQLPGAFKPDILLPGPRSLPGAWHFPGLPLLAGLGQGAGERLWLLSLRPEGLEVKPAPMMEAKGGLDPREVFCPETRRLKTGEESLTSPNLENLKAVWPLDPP
# Procedure, shortened: as §1
# ETS2 = target: T8, ETS2 (Homo sapiens, UniProt P15036 1-469); details: protein: recombinant; tags: N-terminal GST; dsDNA, one strand shown
# T8 sequence: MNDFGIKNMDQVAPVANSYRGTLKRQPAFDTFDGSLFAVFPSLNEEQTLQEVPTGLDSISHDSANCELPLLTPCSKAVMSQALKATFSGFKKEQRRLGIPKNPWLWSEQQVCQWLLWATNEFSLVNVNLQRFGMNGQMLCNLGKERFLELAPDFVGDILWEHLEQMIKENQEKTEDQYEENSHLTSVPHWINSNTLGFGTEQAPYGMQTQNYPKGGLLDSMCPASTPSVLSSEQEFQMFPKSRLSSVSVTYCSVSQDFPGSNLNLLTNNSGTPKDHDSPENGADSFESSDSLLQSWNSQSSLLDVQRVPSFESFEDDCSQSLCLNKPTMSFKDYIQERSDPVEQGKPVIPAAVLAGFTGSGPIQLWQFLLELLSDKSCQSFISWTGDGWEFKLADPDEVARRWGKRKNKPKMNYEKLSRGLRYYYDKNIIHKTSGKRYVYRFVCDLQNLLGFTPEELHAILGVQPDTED
# Procedure, shortened: as §1
# SPDEF = target: T9, SPDEF (Homo sapiens, UniProt O95238 1-335); details: protein: recombinant; tags: N-terminal GST; dsDNA, one strand shown
# T9 sequence: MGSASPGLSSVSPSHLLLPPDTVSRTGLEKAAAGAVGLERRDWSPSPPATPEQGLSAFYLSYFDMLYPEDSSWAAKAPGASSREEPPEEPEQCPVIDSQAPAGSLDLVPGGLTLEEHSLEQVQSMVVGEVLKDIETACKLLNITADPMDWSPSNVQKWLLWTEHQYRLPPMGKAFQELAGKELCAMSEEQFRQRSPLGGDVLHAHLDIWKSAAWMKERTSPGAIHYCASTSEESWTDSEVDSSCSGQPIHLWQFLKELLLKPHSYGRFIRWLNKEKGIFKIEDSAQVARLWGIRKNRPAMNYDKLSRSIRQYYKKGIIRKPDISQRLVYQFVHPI
# Procedure, shortened: as §1
# ETV7 = target: T10, ETV7 (Homo sapiens, UniProt Q9Y603 1-341); details: protein: recombinant; tags: N-terminal GST; dsDNA, one strand shown
# T10 sequence: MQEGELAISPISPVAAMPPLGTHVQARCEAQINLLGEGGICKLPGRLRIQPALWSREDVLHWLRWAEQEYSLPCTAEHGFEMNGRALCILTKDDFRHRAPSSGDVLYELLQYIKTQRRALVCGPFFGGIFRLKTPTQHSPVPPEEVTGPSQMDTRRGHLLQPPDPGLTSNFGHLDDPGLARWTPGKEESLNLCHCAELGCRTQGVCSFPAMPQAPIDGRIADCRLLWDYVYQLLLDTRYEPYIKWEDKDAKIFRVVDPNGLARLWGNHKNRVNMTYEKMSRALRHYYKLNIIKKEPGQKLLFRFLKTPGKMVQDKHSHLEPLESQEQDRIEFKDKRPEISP
# Procedure, shortened: as §1
# ELF5 = target: T11, ELF5 (Homo sapiens, UniProt Q9UKW6-2 1-255); details: protein: recombinant; tags: N-terminal GST; dsDNA, one strand shown
# T11 sequence: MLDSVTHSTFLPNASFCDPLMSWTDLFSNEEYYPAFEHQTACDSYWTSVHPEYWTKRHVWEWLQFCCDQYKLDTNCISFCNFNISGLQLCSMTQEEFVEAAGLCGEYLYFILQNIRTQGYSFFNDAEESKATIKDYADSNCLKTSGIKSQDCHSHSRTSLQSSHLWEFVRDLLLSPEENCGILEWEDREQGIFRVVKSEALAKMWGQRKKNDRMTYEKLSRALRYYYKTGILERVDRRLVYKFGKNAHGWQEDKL
# Procedure, shortened: as §1
# ETV3 = target: T12, ETV3 (Homo sapiens, UniProt P41162-2 1-143); details: protein: recombinant; tags: N-terminal GST; dsDNA, one strand shown
# T12 sequence: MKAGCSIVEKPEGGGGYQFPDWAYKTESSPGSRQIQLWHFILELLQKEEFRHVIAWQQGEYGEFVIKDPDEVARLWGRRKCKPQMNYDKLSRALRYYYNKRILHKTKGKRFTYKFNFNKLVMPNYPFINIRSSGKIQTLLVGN
# Procedure, shortened: as §1
# ETV6 = ETV6 (Homo sapiens, UniProt P41212 1-452); details: protein: recombinant; tags: N-terminal GST; dsDNA, one strand shown
# Procedure, shortened: as §1
# Sequence of ELF4 (Q99607 whole entry): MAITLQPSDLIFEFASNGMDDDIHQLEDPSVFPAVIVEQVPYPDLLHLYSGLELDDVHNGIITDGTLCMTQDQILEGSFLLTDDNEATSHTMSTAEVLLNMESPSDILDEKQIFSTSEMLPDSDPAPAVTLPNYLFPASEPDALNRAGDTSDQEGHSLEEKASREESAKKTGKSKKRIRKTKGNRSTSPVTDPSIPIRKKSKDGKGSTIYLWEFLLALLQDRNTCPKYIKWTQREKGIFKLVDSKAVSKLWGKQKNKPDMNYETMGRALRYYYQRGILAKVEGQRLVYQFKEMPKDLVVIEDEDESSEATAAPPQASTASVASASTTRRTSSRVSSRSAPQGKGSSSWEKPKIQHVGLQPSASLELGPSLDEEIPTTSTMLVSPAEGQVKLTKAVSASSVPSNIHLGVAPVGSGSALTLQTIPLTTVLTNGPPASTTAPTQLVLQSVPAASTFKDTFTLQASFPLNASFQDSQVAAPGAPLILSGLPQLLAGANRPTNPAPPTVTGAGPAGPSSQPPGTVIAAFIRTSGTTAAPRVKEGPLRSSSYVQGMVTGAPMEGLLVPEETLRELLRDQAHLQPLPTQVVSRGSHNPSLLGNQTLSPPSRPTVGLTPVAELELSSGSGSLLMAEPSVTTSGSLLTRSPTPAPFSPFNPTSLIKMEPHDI
# Sequence of ETV1 (P50549 whole entry): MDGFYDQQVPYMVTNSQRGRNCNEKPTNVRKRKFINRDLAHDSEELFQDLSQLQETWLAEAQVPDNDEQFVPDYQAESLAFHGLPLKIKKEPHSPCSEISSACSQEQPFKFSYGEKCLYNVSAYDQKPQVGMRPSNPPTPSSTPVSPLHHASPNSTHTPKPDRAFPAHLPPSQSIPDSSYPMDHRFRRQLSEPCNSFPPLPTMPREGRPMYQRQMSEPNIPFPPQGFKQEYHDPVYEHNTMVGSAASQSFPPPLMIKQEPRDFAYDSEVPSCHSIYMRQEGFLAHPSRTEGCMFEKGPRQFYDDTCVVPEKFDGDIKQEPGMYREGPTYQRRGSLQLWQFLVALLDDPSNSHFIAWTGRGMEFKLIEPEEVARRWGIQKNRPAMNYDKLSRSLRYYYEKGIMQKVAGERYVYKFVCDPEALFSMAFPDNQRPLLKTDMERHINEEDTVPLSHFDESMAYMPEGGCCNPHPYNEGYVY
# Sequence of ETV6 (P41212 whole entry): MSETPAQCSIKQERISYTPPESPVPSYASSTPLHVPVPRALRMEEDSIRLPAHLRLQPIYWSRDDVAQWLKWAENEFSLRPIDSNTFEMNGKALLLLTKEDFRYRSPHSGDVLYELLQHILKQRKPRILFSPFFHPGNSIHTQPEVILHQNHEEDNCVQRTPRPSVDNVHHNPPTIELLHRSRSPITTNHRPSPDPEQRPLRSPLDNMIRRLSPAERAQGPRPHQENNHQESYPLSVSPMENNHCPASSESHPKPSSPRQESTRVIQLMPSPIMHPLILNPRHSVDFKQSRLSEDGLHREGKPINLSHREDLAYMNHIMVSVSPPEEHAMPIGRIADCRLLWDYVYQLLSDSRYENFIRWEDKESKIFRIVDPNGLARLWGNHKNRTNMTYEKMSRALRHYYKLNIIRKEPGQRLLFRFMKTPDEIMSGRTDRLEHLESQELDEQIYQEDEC
# Sequence of CRX (O43186 whole entry): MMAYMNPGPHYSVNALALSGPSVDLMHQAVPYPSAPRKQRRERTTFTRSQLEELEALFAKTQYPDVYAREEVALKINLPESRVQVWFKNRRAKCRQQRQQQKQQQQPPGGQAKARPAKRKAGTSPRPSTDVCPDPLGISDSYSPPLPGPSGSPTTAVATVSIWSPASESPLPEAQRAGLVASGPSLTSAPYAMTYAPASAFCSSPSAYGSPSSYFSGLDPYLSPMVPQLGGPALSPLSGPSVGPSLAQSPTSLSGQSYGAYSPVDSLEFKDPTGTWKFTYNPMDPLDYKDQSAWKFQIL
# Sequence of ETV5 (P41161 whole entry): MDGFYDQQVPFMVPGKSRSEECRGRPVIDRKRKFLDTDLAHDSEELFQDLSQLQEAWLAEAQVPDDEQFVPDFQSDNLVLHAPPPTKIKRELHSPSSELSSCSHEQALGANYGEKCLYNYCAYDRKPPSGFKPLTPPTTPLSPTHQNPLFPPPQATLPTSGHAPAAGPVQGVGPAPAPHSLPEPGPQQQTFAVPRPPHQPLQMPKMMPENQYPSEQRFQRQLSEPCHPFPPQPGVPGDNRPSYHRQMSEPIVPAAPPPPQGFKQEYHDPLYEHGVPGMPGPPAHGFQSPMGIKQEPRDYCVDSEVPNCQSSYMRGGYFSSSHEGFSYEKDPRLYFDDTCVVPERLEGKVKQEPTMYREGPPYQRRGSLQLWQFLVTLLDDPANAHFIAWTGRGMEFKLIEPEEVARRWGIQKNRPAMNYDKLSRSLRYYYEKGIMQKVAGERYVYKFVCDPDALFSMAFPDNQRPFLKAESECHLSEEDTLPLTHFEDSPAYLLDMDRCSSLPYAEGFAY
# Sequence of HSF1 (Q00613 whole entry): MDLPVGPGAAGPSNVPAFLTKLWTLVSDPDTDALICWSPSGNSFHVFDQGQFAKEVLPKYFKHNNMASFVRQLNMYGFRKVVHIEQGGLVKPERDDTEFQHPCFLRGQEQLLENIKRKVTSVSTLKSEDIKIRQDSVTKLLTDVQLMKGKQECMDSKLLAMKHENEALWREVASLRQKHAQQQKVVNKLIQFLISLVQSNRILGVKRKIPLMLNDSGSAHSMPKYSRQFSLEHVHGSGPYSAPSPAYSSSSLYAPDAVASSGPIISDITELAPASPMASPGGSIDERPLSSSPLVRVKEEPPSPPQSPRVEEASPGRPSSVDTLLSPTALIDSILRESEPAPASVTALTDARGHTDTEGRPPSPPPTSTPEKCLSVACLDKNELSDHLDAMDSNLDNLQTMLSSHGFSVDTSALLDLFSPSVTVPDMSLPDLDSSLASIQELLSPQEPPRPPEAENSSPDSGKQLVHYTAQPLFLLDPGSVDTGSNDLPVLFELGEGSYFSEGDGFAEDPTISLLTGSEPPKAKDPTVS
sequence,measurement,setting,value
TTTCAT,binding signal,FEV,"1.12 fold enrichment (6-mer frequency, TF over GST control)"
same,binding signal,ETV5,"1.09 fold enrichment (6-mer frequency, TF over GST control)"
same,binding signal,HSF1,"1.13 fold enrichment (6-mer frequency, TF over GST control)"
same,binding signal,SPIC,"1.11 fold enrichment (6-mer frequency, TF over GST control)"
same,binding signal,ELF4,"1.2 fold enrichment (6-mer frequency, TF over GST control)"
same,binding signal,ELK4,"1.19 fold enrichment (6-mer frequency, TF over GST control)"
same,binding signal,ETV2,"1.1 fold enrichment (6-mer frequency, TF over GST control)"
same,binding signal,ELF3,"1.11 fold enrichment (6-mer frequency, TF over GST control)"
same,binding signal,CRX,"1.18 fold enrichment (6-mer frequency, TF over GST control)"
same,binding signal,ETV1,"1.16 fold enrichment (6-mer frequency, TF over GST control)"
same,binding signal,ERF,"1.25 fold enrichment (6-mer frequency, TF over GST control)"
same,binding signal,ETV3L,"1.15 fold enrichment (6-mer frequency, TF over GST control)"
same,binding signal,ETS2,"1.17 fold enrichment (6-mer frequency, TF over GST control)"
same,binding signal,SPDEF,"1.2 fold enrichment (6-mer frequency, TF over GST control)"
same,binding signal,ETV7,"1.2 fold enrichment (6-mer frequency, TF over GST control)"
same,binding signal,ELF5,"1.23 fold enrichment (6-mer frequency, TF over GST control)"
same,binding signal,ETV3,"1.22 fold enrichment (6-mer frequency, TF over GST control)"
same,binding signal,ETV6,"1.13 fold enrichment (6-mer frequency, TF over GST control)"

# — publication PMC7862700, “An all-to-all approach to the identification of sequence-specific readers for epigenetic DNA modifications on cytosine”
